Laboratory results as given in PubChem BioAssay AID1962 (The Scripps Research Institute Molecular Screening Center, 2009).
Among all 300,000 compounds or so, about 2,500 (0.83%) were called active.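 The calls were made as follows: active = inhibition above the mean of all tested compounds plus 3 SD, set per screening campaign (cut at about 24% in these data); inactive = the rest.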 Only a selection was taken, and actives are over-represented in it overall.

What follows are compounds tested on tRNA 2'-phosphotransferase TPT1 (Candida albicans SC5314) (assay: tRNA 2'-phosphotransferase blockers, C. albicans – biochemical, fluorescence polarization, primary screen (AID 1962;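 also: plate controls were DMSO alone for no effect and ferristatin control at 100 nM for full effect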)). Settings: recombinant caTPT1, FP RNA substrate dephosphorylation; at 5 µM; hits give high values.

inhibition, active:
Cc1ccc(C)c2[nH]c(=O)c(CCNC(=O)CC(C)C)cc12 51.6%
CCOC(=O)c1c(NC(=S)Nc2ccccc2)sc2c1CCN(C)C2 53.5%
CN=c1scc(-c2cc(OC)ccc2OC)n1/N=C/c1c(C)[nH]c2ccccc12 62.6%
N#C/C(=C/c1ccc(N2CCOCC2)o1)C(=O)N1CCOCC1 158%
CN(c1ccccc1)c1ccc(/C=c2\s/c(=C(/C#N)C(=O)C(C)(C)C)n(Cc3ccco3)c2=O)cc1 151%
CN1/C(=c2/s/c(=C3/C(=O)N(c4ccccc4)NC3=Nc3ccccc3)n(C)c2=O)C(C)(C)c2ccccc21 128%
Cc1ccc(-c2nn(-c3ccccc3)cc2/C=C2\SC(=S)N(CCCCCC(=O)O)C2=O)o1 49.2%
CCCOc1ccc(Cn2c(O)cc(=O)[nH]c2=O)cc1 48.6%
Oc1ccc(N=Cc2c(O)ccc3ccccc23)cc1 78.9%
O=C(/C=C/c1ccc(N2CCOCC2)cc1)c1ccccc1 84.1%

inhibition, inactive:
O=C(Nc1ccc([N+](=O)[O-])cc1)OCCc1ccccn1 0.72%
CC(=O)c1ccc(N2C(=NC(=O)C(C)C)SC3CS(=O)(=O)CC32)cc1 (stereo not given) -0.98%
O=C(O)CCC(=O)NCc1ccc(C(=O)O)cc1 -6.54%
Cc1nc2ccccc2cc1C(=O)N/N=C/c1ccc([N+](=O)[O-])cc1 1.45%
Cc1ccc(Nc2nnc(SCC(=O)c3cc4ccccc4o3)s2)cc1C 9.66%
Cn1cccc1/C=C1\SC(=O)N(CC(=O)Nc2ccc(F)cc2)C1=O 1.77%
O=C(CCc1ccccc1)Nc1ccnn1C1CCN(Cc2ccc(OCCO)cc2)CC1 -3.8%
CCOC(=O)c1c(NC(=S)NC)sc2c1CCCC2 -1.5%
Cc1c(C(=O)N2CCCc3ccccc32)sc2nc(-c3ccccc3)cn12 -1.15%
CCOc1ccc(/C=C/C(=O)N(CC)CC(=O)NCc2cccs2)cc1OC -3.86%
CC(C)NS(=O)(=O)c1ccc(NC(=O)c2cccnc2)cc1 6.23%
Cc1cccc[n+]1CC(=O)c1ccccc1 -3.95%
CCc1ccc(C(CNc2nc(C(F)(F)F)nc3ccccc23)N(C)C)cc1 (stereo not given) -2.4%
O=C1c2ccccc2NC(c2ccc(-c3cccc(Cl)c3)o2)N1O (stereo not given) 2.03%
O=c1[nH]nc(SCCS(=O)(=O)c2ccc(F)cc2)n1-c1ccccc1C(F)(F)F -4.89%
CCCCN(CC)C(=O)C1CCCN(S(=O)(=O)c2cccc3nsnc23)C1 (stereo not given) -2.13%
CCCC1C(=O)N2C(N(C)C)=Nc3ccc(C)cc3N2C1=O (stereo not given) 2.58%
Cc1ccc(C)c(C(=O)N2CCC(n3nccc3NC(=O)C3CC3)CC2)c1 1.61%
O=C(CN1C(=O)NC(Cc2ccccc2)(Cc2ccccc2)C1=O)NCC1CCCCC1 0.35%
CCOc1cc(/C=C2/C(=N)N3OC(C)=CC3=NC2=O)ccc1OC 6.06%
CCOCCn1[nH]c2ccccc2c1=O -0.9%
CC(N=Cc1nc(-c2ccccc2)oc1O)c1ccccc1 (stereo not given) 2.4%
O=S(=O)(c1cccc(Cn2nnc(-c3ccc(F)cc3)n2)c1)N1CCOCC1 0.07%
CC(=O)Nc1ccc(S(=O)(=O)N(C)c2nc3ccccc3nc2Cl)cc1 -0.11%
COc1cc(/C=N\Nc2nc(-c3cccs3)c(NC(C)=O)s2)ccc1O -0.53%
O=S(=O)(Nc1ccccc1)c1ccc(NS(=O)(=O)c2cccs2)cc1 3.09%
COc1cccc(CNC(=O)C2CCCN(S(=O)(=O)N3CC(C)CC(C)C3)C2)c1 (stereo not given) -2.25%
CC(=O)Oc1cccc(C(=O)Nc2ccccc2NC(=O)c2cccc(OC(C)=O)c2)c1 -1.86%
COC(=O)c1ccc(Sc2ccc(F)cc2)c(N)c1 1.95%
O=C(N1CCOCC1)N1CCOCC1 -4.04%
Cc1ccc(C(=O)N2CCN(C(=O)N3CCOCC3)CC2)cc1 -1.08%
Cn1c(-c2ccc(C(F)(F)F)cc2)cc2onc(-c3ccccc3)c2c1=O 1.56%
CCC(C)(C)c1ccc(Oc2ccc(NC(=O)COC(=O)C3=COCCO3)cc2)cc1 0.08%
Cc1cc(C)c(S(=O)(=O)N2C=CC(C(F)(F)F)=NCC2)c(C)c1 -0.62%
Fc1cc(F)c2nc(Nc3nc4c(F)cccc4s3)sc2c1 -0.65%
CS(=O)(=O)C1=NN2C(=N)/C(=C\c3ccc(OCCOc4ccccc4)cc3)C(=O)N=C2S1 2.39%
CSCCC(NC(=O)c1ccc(Cl)cc1Cl)C(=O)NNC(=O)c1csc(N2CCOCC2)n1 (stereo not given) 1.09%
OCC[C@H]1C[C@H](O)[C@@H](O)[C@]2(Cc3ccccc3CO2)O1 1.4%
CCOc1ccc(OCc2ccc(C(=O)Nc3cccc(C)n3)o2)cc1 -2.96%
COC(=O)c1cc(S(=O)(=O)NCC2CCN(Cc3ccc(Cl)cc3)CC2)cn1C -1.04%
CN1C(=O)CC(c2ccccc2)C1=O (stereo not given) -3.97%
CCOc1ccc2nc(N(CCCN(C)C)C(=O)c3ccc(C(=O)c4ccccc4)cc3)sc2c1 -1.89%
COc1ccc(/C=N/NC(=O)c2cc(-c3cccc(C)c3)nc3ccccc23)cc1O -4.75%
CC(C)(Oc1ccc(C2CC2(Cl)Cl)cc1)C(=O)O (stereo not given) -2.25%
CCOC(=O)NC(=O)/C(C#N)=C\c1ccccc1 -1.78%
Cc1cc(Br)ccc1SCC(=O)OCC(=O)NCc1ccc2c(c1)OCO2 -0.18%
Cc1c(C)c2ccc(OCC(=O)N3CCC(C(=O)O)CC3)c(C)c2oc1=O -2.74%
CCc1ccnc(NS(=O)(=O)c2ccc3c(c2)OCCO3)c1 -1.71%
COc1ccc(S(=O)(=O)NCC2CCCN(C(=O)c3occc3C)C2)cc1 (stereo not given) -4.48%
NS(=O)(=O)c1ccc(CNC(=O)c2cnccn2)cc1 -3.97%
